Screens from PubChem.
This is a sample that favours compounds with a hit; in the whole collection about 3% have one here.
Measles CPE – compounds protecting cells from measles virus cytopathic effect, primary screen, measles RdRp inhibitor project, single point, MLSMR library, absorbance; Measles virus-infected cells, CPE protection; protection (pct of control), % at 4 µM; 140,000 compounds, 1.5% hits; AID 841, 2007; in the data active = protection mostly above about 24%, no sharp cut-off; inactive = mostly below about 26%
sdo1 growth – growth rescue of sdo1-depleted yeast, primary screen, S. cerevisiae, bone marrow failure model | 140,000 compounds, 0.21% hits | S. cerevisiae sdo1-depleted JHY4D growth rescue, OD600 30 h; stronger effect = higher value; pdr5 snq2 efflux-pump mutant strain | z-score at 10 µM;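 active = z-score above 3 at both the 24 hr and the 30 hr optical density reads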;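 also: z-score against mean and SD of all compound wells on the same plate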
INS promoter inh – inhibitors of insulin promoter-driven GFP, primary screen, imaging, TRM-6 cells (human fetal islet line), eGFP reporter, cell count; inhibition, % at 2 µM; reporter expression induced with tamoxifen; AID 1273, 2008; 130,000 compounds, 0.9% hits;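 active = inhibition above the mean plus 3 SD, with well images judged a real hit on visual review, cut at about 60% in these data, passing the limit was not always enough; inconclusive = inhibition over the cutoff but images rejected on review; inactive = inhibition not above the cutoff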
ROMK primary – ROMK potassium channel modulators, primary screen, cell-based, thallium flux, MLSMR library | ATP-sensitive inward rectifier potassium channel 1 (Homo sapiens), P48048 | AID 1918, 2009 | Tet-inducible ROMK, thallium flux fluorescence; actives lie on both sides | 130,000 compounds, 2% hits | B-score at 10 µM;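 active = signal ratio slope over the read window, or its plate-corrected B-score, at least 3 SD from the plate mean, either direction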;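 also: B-score of the F/F0 ratio slope over 7 to 12 s after thallium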
Target sequence (P48048 whole entry, looked up): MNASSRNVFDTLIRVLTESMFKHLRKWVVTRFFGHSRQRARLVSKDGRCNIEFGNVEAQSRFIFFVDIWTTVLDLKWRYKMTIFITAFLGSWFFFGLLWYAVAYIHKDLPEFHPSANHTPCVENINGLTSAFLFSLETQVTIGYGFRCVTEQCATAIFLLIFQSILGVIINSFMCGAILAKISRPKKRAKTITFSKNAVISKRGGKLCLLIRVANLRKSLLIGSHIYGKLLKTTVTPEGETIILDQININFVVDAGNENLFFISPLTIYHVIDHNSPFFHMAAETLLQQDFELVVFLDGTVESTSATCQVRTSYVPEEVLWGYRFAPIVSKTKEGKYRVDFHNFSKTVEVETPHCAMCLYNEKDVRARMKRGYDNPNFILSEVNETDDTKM
ROMK retest – ROMK channel modulator hit retest, confirmation, cell-based, thallium flux, duplicate, resupplied hits; fluorescence ratio; stronger effect = lower value; normalized thallium flux (F/F0 slope) at 10 µM; 3,000 compounds, 54% hits; shares compounds with ROMK primary;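 active = Flux at 10 µM at least 3 SD below or above vehicle control mean in one or both replicates; inconclusive = no clear call, values can overlap the other calls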
* hit, by the source's call; ? = inconclusive; nt = no result given.

SMILES	Measles CPE	sdo1 growth	INS promoter inh	ROMK primary	ROMK retest
Cc1ccc(NS(C)(=O)=O)c(C(=O)c2ccccc2)c1	20	0.08	28	0.12	nt
OCCCc1nc2n(n1)C(c1ccccc1)C=C(c1ccc(F)cc1)N2 (configuration not stated)	6	0.45	-324	-0.76	nt
CC1(C)OC(C)(C)/C(=C/Nc2ccccc2)C1=O	3	0	0	1.7	nt
COC(=O)/C(=C/c1c[nH]c2ccccc12)[N+](=O)[O-]	16	0.01	nt	-3.8*	0.062*
CCOC(=O)c1cnc2c(cnn2C)c1NCCCn1ccnc1	nt	nt	nt	-2.9*	0.073
O=C(CSc1nnc(-c2ccccc2Br)o1)N1CCc2ccccc2C1	10	-0.89	nt	nt	nt
COc1cccc(Nc2ncnc3c2cnn3C)c1	4	-0.04	-15	nt	nt
Cc1ccc(-n2cc(CNC(C)c3cnn(C)c3C)c(-c3ccc(F)cc3)n2)cc1 (configuration not stated)	nt	nt	nt	-4.1*	0.054*
O=C(COc1ccc([N+](=O)[O-])cc1)Nc1ccccc1N1CCCC1	nt	nt	nt	0.43	nt
COc1cccc(C2C(C(=O)c3ccco3)=C(O)C(=O)N2CCN(C)C)c1OC (configuration not stated)	14	0.82	14	1	nt
C=CCOc1ccc(C=Nc2cccc(Cl)c2)c(O)c1	5	-0.11	15	-2.9*	0.081
COc1cc2ncnc(NCc3ccccc3C)c2cc1OC	3	0.61	17	nt	?
CC(C)CC(NC(=O)c1ccccc1)C(=O)N/N=C/c1ccco1 (configuration not stated)	2	0	-7	0.96	0.086
O=C(CSc1ccc(-c2ccco2)nn1)NC1CCCC1	nt	nt	-38	nt	0.081
O=C(Nc1ccc(S(=O)(=O)N2CCCCC2c2cccnc2)cc1)c1c(F)cccc1F (configuration not stated)	nt	nt	0	-0.19	nt
CCC(=O)c1ccc(N2CCN(C(=O)COc3ccc(F)cc3)CC2)c(F)c1	17	-0.87	nt	-1.8	nt
OC(COC(c1ccc(Cl)cc1)c1ccc(Cl)cc1)CN1CCCC1 (configuration not stated)	3	0.2	-34	-3.9*	0.057*
CN(C)c1nc(C=C(C#N)C#N)c(Cl)n1-c1ccc(F)cc1	nt	nt	nt	-3.9*	0.059*
CCOC(=O)N1CCN(c2ccc(S(=O)(=O)N(Cc3ccccc3)Cc3ccccc3)cn2)CC1	8	-2.1	-27	nt	0.075
Cc1cc(Cl)n2c(nc3cc(F)c(F)cc32)c1C#N	nt	nt	-118	-7.2*	0.053*
CN(CC(=O)Nc1ccc(N2CCOCC2)cc1)Cc1cc(=O)n2ccsc2n1	nt	nt	64	0.65	nt
N#CC(C#N)=C1C=CC=CN1/C(=C\c1ccco1)C(=O)c1ccc(Cl)cc1	1	-1.4	nt	-3*	0.045*
C/C(=N/NC(=O)c1sc(=S)n(C)c1C)c1ccccc1	5	-0.73	nt	nt	nt
Cc1ccc(NC(=O)c2ccc(Nc3ccccc3F)nc2)cc1	8	0.84	nt	2.7*	0.081
Cc1cccc(NC(=O)Cn2cnc3ccccc3c2=O)c1C	6	1.1	nt	0.5	nt
SMILES	Measles CPE	sdo1 growth	INS promoter inh	ROMK primary	ROMK retest
Cc1c([N+](=O)[O-])cc(S(=O)(=O)Nc2ccncc2)cc1[N+](=O)[O-]	nt	nt	nt	-4.2*	0.079
Cc1ccc2nc(C)c(C(=O)NN=C3CCN(C)CC3)n2c1	nt	nt	-26	0.81	nt
O=C(CCC1N=C2c3ccccc3N=C(SCc3ccc(Cl)cc3)N2C1=O)NCc1ccco1 (configuration not stated)	20	0.01	-35	-4.1*	0.061*
CN(C)CCCNC(=O)/C(=C\c1ccc(-c2ccc(Br)cc2)o1)NC(=O)c1ccccc1	8	-0.05	0	-3.9*	0.054*
CC1CCN(C(C(=O)NC2CCCCC2)c2cc3c(cc2[N+](=O)[O-])OCO3)CC1 (configuration not stated)	8	-0.85	50	-3.1*	0.06*
CCOC(=O)c1sc(NC(C)=O)nc1-c1ccccc1	18	-0.1	16	nt	nt
O=C(Cn1nc(Cl)nc1Cl)c1cc2ccccc2oc1=O	2	-1.6	nt	-6.5*	0.049*
CCOC(=O)C(C)Oc1cccc2c(=O)n(CC(=O)NCc3ccco3)ccc12 (configuration not stated)	7	0.88	nt	nt	0.086
CCOCCCNC(=O)/C(C#N)=C/c1ccc(Cl)c([N+](=O)[O-])c1	nt	nt	nt	-4.2*	0.033*
Cc1ccc(S(=O)(=O)Nc2ccccn2)cc1[N+](=O)[O-]	nt	nt	nt	-5.9*	0.076
COc1ccc(C(C)(C)C)cc1NC(=O)c1cc(S(=O)(=O)N(C)C)ccc1N1CCCC1	6	-0.29	nt	nt	nt
O=C(NCC1CCCO1)C(c1ccc(F)cc1)N(CC1CCCO1)C(=O)c1ccc(-c2ccccc2)[nH]1 (configuration not stated)	nt	nt	nt	-3.2*	0.059*
N=c1n(CCO)c2ccccc2n1CCOc1ccc(Cl)cc1Cl	11	0.28	nt	nt	0.049*
